Assay outcomes deposited in PubChem by National Center for Advancing Translational Sciences (NCATS).
A selection: hits, their analogues and other compounds. The true share with any hit is near 7.4%.
Rab9 prom act – Rab9 promoter activation. Huh7 Rab9 promoter-luciferase reporter, luminescence, 24 h. actives 2.8% (n = 320,000). Potency, µM (top dose mostly 9.22 µM), actives largely listed as activators. AID 485297; note: nearly all actives have a fitted effect of over 60% in size
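Measured in stably transfected Huh7 cells bearing a Rab9 promoter–luciferase construct: 24 h compound treatment at 37 °C, followed by luminescence detection.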
NPC1 promoter act – NPC1 promoter activation; Huh7 NPC1 promoter luciferase reporter, 24 h; Potency, µM (titrated, usually from 9.22 µM), hits mostly activators; actives 2.4% (n = 320,000); note: nearly all actives have a fitted effect of over 60% in size
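Huh7 reporter cells (NPC1 promoter driving luciferase) are dosed with compound for 24 h at 37 °C, 5% CO2; luciferase detection reagent is then added and luminescence measured after 10 min at ambient temperature.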
SMN2 splice enh – SMN2 splice variant enhancement. actives 2.8% (n = 210,000). Potency, µM (titrated, usually from 46.1 µM), hits mostly activators. AID 1458. HEK293 SMN2-luciferase splicing reporter, luminescence, 30-36 h; note: nearly all actives have a fitted effect of over 55% in size
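qHTS luciferase splicing reporter: luminescence rises when SMN2 exon 7 is included in transfected HEK293 cells. Compound exposure lasted 30-36 h at 37C, with 4.5 mM final sodium butyrate as control, followed by a ONE-Glo read.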
ELG1 genotoxic – induces genotoxicity in HEK293T cells with luciferase-tagged ELG1; HEK293T ELG1-luciferase reporter, luminescence, 16 h; Potency, µM (series often up to 46 µM), hits mostly activators; actives 1.3% (n = 330,000); note: nearly all actives have a fitted effect of over 60% in size
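After overnight (16 hr) compound treatment at 37 °C, ELG1-luciferase HEK293T cells were lysed with ONE-Glo; luminescence quantified 30 min later at room temperature.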
FLuc counter – firefly luciferase modulation, counter-screen for miR-21 project; P08659; purified FLuc, Km substrates, luminescence inhibition; Potency, µM (highest dose often 57.5 µM), actives largely listed as inhibitors; actives 6.9% (n = 360,000); AID 588342; note: nearly all actives have a fitted effect of over 55% in size
Target sequence (P08659 whole entry, looked up): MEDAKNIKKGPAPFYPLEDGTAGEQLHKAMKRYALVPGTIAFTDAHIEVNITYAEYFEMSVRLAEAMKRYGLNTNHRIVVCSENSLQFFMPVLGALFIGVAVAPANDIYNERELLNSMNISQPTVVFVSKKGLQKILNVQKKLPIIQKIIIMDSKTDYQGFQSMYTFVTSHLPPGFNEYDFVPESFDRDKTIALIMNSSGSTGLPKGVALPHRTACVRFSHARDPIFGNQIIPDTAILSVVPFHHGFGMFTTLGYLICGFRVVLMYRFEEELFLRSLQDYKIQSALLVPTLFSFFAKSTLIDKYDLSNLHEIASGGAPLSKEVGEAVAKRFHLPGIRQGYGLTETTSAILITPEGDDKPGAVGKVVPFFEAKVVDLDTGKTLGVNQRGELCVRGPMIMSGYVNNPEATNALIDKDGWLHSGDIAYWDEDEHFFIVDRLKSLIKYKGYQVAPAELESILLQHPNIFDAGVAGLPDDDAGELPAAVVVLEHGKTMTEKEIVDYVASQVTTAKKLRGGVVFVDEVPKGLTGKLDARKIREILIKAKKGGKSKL
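Purified P. pyralis luciferase (10nM final) with 10uM D-luciferin and 10uM ATP (Km levels) in 50mM Tris acetate pH 7.5, 10mM Mg acetate, 0.01% Tween-20, 0.05% BSA; qHTS 6-point titration, ~60 µM downward; luminescence read.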
Numbers stand for hits; . = inactive; ? = inconclusive; / = not tested or not shown; [ ] = another dose, or the depositor's remark. Calls come from the whole dose curve; as a rule, active = well fitted curve in the direction sought with a large enough effect; inconclusive = small, poorly fitted or top-dose-only effect, or another doubt; inactive = no such curve, though single readings can be large; an effect the other way counts as inactive or inconclusive.

SMILES	Rab9 prom act	NPC1 promoter act	SMN2 splice enh	ELG1 genotoxic	FLuc counter
CN1CCN(C(=O)CCN2C(=O)S/C(=C/c3ccc(Cl)cc3)C2=O)CC1	.	.	.	.	?
Cc1ccc(-c2nn(-c3ccc(F)cc3)cc2C(=O)NCCCN2CCCC2=O)cc1	.	.	/	.	10.7µM
c1ccc(CCN2CCN(c3ncnc4c3cnn4-c3ccccc3)CC2)cc1	.	.	.	.	.
Cc1cc(=O)n2nc(N3CCC(C(=O)NCc4ccc(Cl)cc4)CC3)sc2n1	.	.	.	.	.
O=C(NC(=S)Nc1ccc(CN2CCOCC2)cc1)c1ccc2c(c1)OCCO2	.	?	/	.	17µM
Cc1cccc(C(=O)N/N=C/c2ccoc2)c1	.	.	/	.	?
COc1ccc(/C=C/c2cc(C(=O)O)c3ccccc3n2)cc1	?	?	/	.	0.0675µM
CCn1c(=O)c2cc(C(=O)N(CCCOC(C)C)Cc3ccco3)sc2c2ccccc21	/	/	.	/	.
Cc1cc(OCCN2CCOCC2)ccc1Cl	.	?	/	?	?
NC(=O)c1cc[n+](CC2=C(C(=O)O)N3C(=O)[C@@H](NC(=O)[C@@H](c4ccccc4)S(=O)(=O)[O-])[C@H]3SC2)cc1	.	.	.	/	/
CC(C)[C@H](NC(=O)c1ccc(F)cc1)C(=O)NC1=NCCS1	.	.	.	.	.
CCCN1CCC(=O)N(CCSc2ccc(NC(C)=O)cc2)CC1	.	.	/	.	.
COc1ccc(NC(=O)O/N=C/c2ccc(Br)cc2)cc1	.	.	/	.	27µM
Cc1nc2ccccc2nc1N/N=C/c1ccc(O)cc1	.	.	/	?	8.5µM
COc1ccc(-c2nc3ccccn3c2C=O)cc1	3.2µM	4µM	?	?	11µM
O=C(NNc1ncccc1Cl)c1c(Cl)cccc1Cl	.	.	.	.	.
O=C(Nc1ccc(Br)c(Cl)c1)c1ccco1	3.5µM	?	?	21µM	21µM
COc1ccc(-c2cc(C(=O)N3CCCCC3)no2)cc1OC	?	?	.	?	?
CCCCCC/C(C)=C1/SC(=S)NC1=O	.	.	.	.	.
CCCC(=O)N1CCN(c2nc3ccc(Br)cc3s2)CC1	?	.	/	.	21µM
Cc1ccc(Nc2nnc(SCC(=O)c3ccc(O)cc3O)s2)cc1	.	.	/	.	10.7µM
CC1CCC(NC(=O)Cn2ncc3ccccc32)CC1 (stereo not given)	?	?	?	10.3µM	?
O=C(Nc1ccc(COc2ccccc2)cc1)Nc1cccc(C(=O)O)c1	2.8µM	?	/	.	0.85µM
CC(OC(=O)c1ccc2c(=O)n3c(nc2c1)CCC3)C(N)=O (stereo not given)	.	.	.	.	.
CNC(=O)COc1ccc(C=O)cc1OC	.	.	.	.	.
SMILES	Rab9 prom act	NPC1 promoter act	SMN2 splice enh	ELG1 genotoxic	FLuc counter
O=C(OC1CCCCC1)c1cc2ccccc2oc1=O	?	?	/	?	7.57µM
Cc1ccc(N(C)S(=O)(=O)c2ccc(-c3coc(C)n3)cc2)cc1	/	/	/	/	.
COc1ccc2c(c1)CC(NC(=O)Nc1c(C)cc(C)cc1C)CO2 (stereo not given)	/	/	/	/	.
COc1ccc(OC)c(C(=O)COC(=O)c2ccccc2O)c1	.	.	.	.	12µM
O=C(CSc1ccc2nc(-c3ccccc3)cn2n1)Nc1ccccc1C(F)(F)F	/	/	/	/	.
COc1ccccc1NC(=O)c1cc2ccc3cccnc3c2[nH]1	/	/	/	/	2.69µM
O=C(CSc1nnc(-c2cccs2)o1)c1cccs1	2.8µM	1.6µM	.	?	9.5µM
COc1ccc2c(c1)C(=O)[C@H](OC(=O)NCCOc1ccccc1)[C@@H](c1ccc(OC)c(Br)c1)O2	/	/	.	/	/
O=C(NNC1CC(=O)N(c2ccccc2)C1=O)c1ccco1 (stereo not given)	.	.	.	.	.
COc1ccc(N=CC2=C(O)c3ccccc3C2=O)c(OC)c1	0.708µM	?	.	0.0651µM	0.0757µM
Cc1ccc2onc(CNC(=O)Nc3ccccc3C#N)c2c1	/	/	/	/	.
O=C(COC(=O)c1cccc(O)c1)NCc1ccc2c(c1)OCO2	.	.	/	.	.
O=C(NC1CCCCC1)c1cc2cc(Br)ccc2o1	?	3.2µM	/	?	4.8µM
Cc1cnc(NC(=O)c2ccncc2)s1	.	.	?	.	?
Cc1ccc(C(=O)Nc2ccccc2C(=O)O)cc1S(=O)(=O)N1CCCCCC1	/	/	?	/	0.95µM
Nc1nc(Nc2cccc(C(F)(F)F)c2)sc1C(=O)c1ccccc1	/	/	/	/	.
O=C(Nc1ccc(F)cc1Cl)c1ccc2c(=O)n3c(nc2c1)CCC3	3.5µM	3.2µM	/	.	.
CCC(=O)N1CCc2cc(S(=O)(=O)CCC(=O)Nc3ccc(Cl)c(C(F)(F)F)c3)ccc21	/	/	.	/	.
COc1ccc(NC(=O)CCCn2nc(C)c3c(C)n(-c4ccccc4)nc3c2=O)cc1OC	.	.	/	.	.
O/N=C/c1ccc2cccc(O)c2n1	.	.	/	.	?
CCOc1ccc(N=Nc2ccc(O)c3ncccc23)cc1	.	.	/	?	.
COc1cccc(-c2n[nH]c(=S)n2Cc2ccco2)c1	.	.	/	.	.
Cc1ccnc(NC(=O)c2sc3cc(Cl)ccc3c2Cl)c1	0.631µM	0.126µM	6.31µM	2.91µM	0.601µM
COc1ccc(CC(=O)NCC(=O)N=Nc2c(O)[nH]c3ccccc23)cc1	.	.	/	.[9.26 µM]	.
Cc1ccccc1OCc1ccc(-c2nc(C#N)c(N3CCN(c4ccccc4)CC3)o2)o1	/	/	/	/	.
SMILES	Rab9 prom act	NPC1 promoter act	SMN2 splice enh	ELG1 genotoxic	FLuc counter
O=C(CCc1ccccc1)NCc1ccc2c(c1)OCO2	.	.	/	.	.
COc1cccc(C(=O)Cn2c(NCCO)nc3ccccc32)c1	.	.	.	.	.
Cc1ccc(Oc2ccc(Cl)cc2N)cc1	.	.	.	.	21µM
O=C1CNC(=S)N1c1nc2ccccc2s1	?	?	/	?	17µM
O=C(COc1ccccc1F)NC12CC3CC(CC(C3)C1)C2	.	.	/	.	.
O=C(Nc1ccccn1)c1csc2c1CCCC2	1.8µM	?	13µM	7.3µM	6.7µM
Cc1ccc2nc(NC(=O)CCn3cccc3)sc2c1	?	.	?	.	.
COc1cc(C)ccc1OCc1cc(C(=O)N(Cc2c(C)nn(C)c2C)C2CC2)no1	?	?	/	.	12µM
CCC(CC)C(=O)c1c[nH]c(C(=O)NCc2ccc(F)cc2)c1	.	.	/	.	.
O=C(COc1ccccc1)NCCSc1ccccc1	.	?	.	21µM	27µM
Cc1ccc(C)c(NC(=O)CSc2ncc3c(n2)-c2cc(Cl)ccc2N(Cc2ccccc2F)S3(=O)=O)c1	/	/	/	/	.
O=C(Oc1ccccc1/C=C\C(=O)c1cc2ccccc2o1)c1cccc(F)c1	?	.	.	?	8.49µM
COc1ccc(C(=O)COC(=O)c2ccc3c(c2)OCCO3)c(OC)c1	.	.	/	.	12µM
CCOc1ccc(C(=O)Nc2cccc3cccnc23)cc1	.	.	/	.	?
